Hits are enriched below; roughly 10% of the tested compounds scored in any of these assays.
CtBP-E1A inh: qHTS Assay for Inhibitors of the CtBP/E1A Interaction | CtBP / adenovirus E1A interaction (AlphaScreen) | AlphaScreen GST-E1A/His-CtBP binding, 1536-well; hits give low values | activity change, % (no concentration beside the values) | 340,000 tested, 0.49% active; in the data active means activity change below about -65%; inconclusive means mostly about -30% to -63%; further: on the % scale 0 is the no-effect control and ±100 the full control effect
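GST-E1A and His-tagged CtBP (125 nM each as 5X stock) were preincubated with pin-transferred compound for 2 h at 37 °C in the dark, then glutathione donor and nickel acceptor beads were added for 1 h before AlphaScreen reading.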
G9a block: qHTS Assay for Inhibitors of Histone Lysine Methyltransferase G9a. Histone-lysine N-methyltransferase EHMT2 (Homo sapiens), Q96KQ7. 350,000 tested, 8.8% active. G9a H3K9 monomethylation, AlphaScreen, 2 h. Potency, µM (series often up to 102 µM), for inactives: top-dose activity, negative = inhibition, actives largely listed as inhibitors. AID 504332, 2011; further: potency means the concentration at half of the fitted maximal effect; on the % scale 0 is the no-effect control and ±100 the full control effect; nearly all actives have a fitted effect of over 75% in size
Target sequence (Q96KQ7 913-1193 limits assumed): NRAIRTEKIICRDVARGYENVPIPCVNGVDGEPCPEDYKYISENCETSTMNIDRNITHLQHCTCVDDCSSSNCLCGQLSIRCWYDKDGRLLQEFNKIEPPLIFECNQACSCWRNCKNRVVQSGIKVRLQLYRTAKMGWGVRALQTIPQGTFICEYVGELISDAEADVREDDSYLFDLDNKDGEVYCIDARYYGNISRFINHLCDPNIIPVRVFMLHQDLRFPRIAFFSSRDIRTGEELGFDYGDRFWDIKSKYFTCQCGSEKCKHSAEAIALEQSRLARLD
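Chemiluminescent proximity detection of H3K9 monomethylation, read after 10 min bead incubation in the dark. Reaction: 20 nM G9a, 500 nM biotin-H3K9 peptide, 20 uM SAM cofactor, 2 h, room temperature, following 15 min enzyme-compound preincubation.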
BAZ2B block: qHTS Assay for Inhibitors of BAZ2B; Bromodomain adjacent to zinc finger domain protein 2B (Homo sapiens), Q9UIF8; AlphaScreen BAZ2B-H3K14Ac peptide displacement; Potency, µM (titrated, usually from 114 µM), without a hit: at the top dose activity change, negative = inhibition, most hits filed as inhibitors; 360,000 tested, 4.4% active; AID 504333, 2011; further: potency means the concentration at half of the fitted maximal effect; on the % scale 0 is the no-effect control and ±100 the full control effect; nearly all actives have a fitted effect of over 60% in size
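Complex of BAZ2B and biotin-H3K14Ac (50 nM apiece) forms over 30 min at RT, then faces library compounds up to 110 uM for another 30 min; AlphaScreen beads added, 20 min dark incubation, luminescence read.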
JMJD2A Tudor: qHTS Assay for Inhibitors of JMJD2A-Tudor Domain | AID 504339, 2011 | 390,000 tested, 4.4% active | Potency, µM (doses to about 114 µM), without a hit: at the top dose activity change, negative = inhibition, hits mostly inhibitors | AlphaScreen JMJD2A-Tudor / H3K4me3 peptide binding; further: potency means the concentration at half of the fitted maximal effect; on the % scale 0 is the no-effect control and ±100 the full control effect; nearly all actives have a fitted effect of over 50% in size
Six1-Eya2 blk: qHTS Assay for Inhibitors of the Six1/Eya2 Interaction; Homeobox protein SIX1 (Homo sapiens) + Protein phosphatase EYA2 (Homo sapiens), …; AlphaScreen GST-Six1/His-Eya2 binding, biochemical; hits give low values; activity change, % (no concentration beside the values); 360,000 tested, 0.56% active; AID 651725, 2012; in the data active means activity change below about -65%; inconclusive means mostly about -30% to -63%; further: on the % scale 0 is the no-effect control and ±100 the full control effect
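GST-Six1 + His-Eya2 (5X stock: 250/500 nM); Tris pH 8.0, 300 mM NaCl, 0.05% BSA, 0.02% Tween 20; GSH donor/Ni acceptor beads; 1 h 37 °C dark; AlphaScreen readout.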
HP1b binding inh: HTS for Inhibitors of HP1-beta Chromodomain Interactions with Methylated Histone Tails; Chromobox protein homolog 1 (Homo sapiens), P83916; AlphaScreen HP1-beta / biotin-H3K9me3 peptide binding; Potency, µM (doses to about 114 µM), inactives show top-dose activity change, negative = inhibition, most hits filed as inhibitors; 390,000 tested, 0.56% active; further: potency means the concentration at half of the fitted maximal effect; nearly all actives have a fitted effect of over 70% in size
Target sequence (P83916 whole entry, looked up): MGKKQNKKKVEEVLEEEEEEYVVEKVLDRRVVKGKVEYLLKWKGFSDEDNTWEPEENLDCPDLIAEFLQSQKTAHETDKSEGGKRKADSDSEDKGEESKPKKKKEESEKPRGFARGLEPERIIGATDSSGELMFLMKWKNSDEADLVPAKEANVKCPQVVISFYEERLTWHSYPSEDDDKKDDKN
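Compound inhibition of the preformed complex between 50 nM HP1-beta and 50 nM biotinylated H3K9me3 peptide was read by AlphaScreen. Buffer was PBS pH 7.4 with 0.01% Tween-20. Incubations ran 30 min at room temperature, with 10 ug/mL donor/acceptor beads.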
* marks the source's active call; other numbers are inactive results; ? = inconclusive; . = not tested or not shown; [ ] = remark or other dose. Unless noted, the call rests on the fitted dose curve; in most records, active means well fitted inhibition curve with a large enough effect; inconclusive means small, poorly fitted or top-dose-only effect; inactive means no such curve, though single readings can be large or run the other way.

SMILES	CtBP-E1A inh	G9a block	BAZ2B block	JMJD2A Tudor	Six1-Eya2 blk	HP1b binding inh
COc1cc(OC)cc(C(=O)NNC(=O)CCC(=O)c2cc(C)sc2C)c1	-5	.	.	-7%	2	27%
CCOc1ccccc1NC1c2ccccc2C(=O)N1c1cccnc1 (stereo unspecified)	-2	79µM*	7%	-16%	0	7%
COc1ccc(NCc2nc3ccccc3n2CCOc2ccc(C)cc2)cc1	-16	14µM*	10µM*	11µM*	?	40µM*
O=S(=O)(c1ccc2nc(Nc3ccc(Br)cc3F)ccc2c1)N1CCCC1	.	-9%[59 µM]	-16%	-6%	.	38%
O=C(O)CCc1ccc(-c2ccc(Cl)cc2)n1-c1cccc(C(F)(F)F)c1	.	16µM*	35µM*	?	.	-22%
O=C1NC(c2ccccc2)=C(c2ccc3ccccc3n2)C(c2ccncc2)N1 (stereo unspecified)	7	50µM*	1%	-23%	4	8%
CC1=C(C(=O)O)N2C(=O)[C@@H](NC(=O)[C@H](N)c3ccc(O)cc3)[C@H]2SC1	7	.	.	-20%	-1	3%
CC(C)(C)C(=O)Cn1c(=O)n(-c2ccc(Cl)cc2)c(=O)c2c3c(sc21)CCCC3	.	-5%[59 µM]	-2%	-5%	.	30%
C/C(=N/NC(=O)Cc1cccn1C)c1ccccc1	2	-36%	-33%[57.1 µM]	-21%	-6	9%
CC1(C)CC(=O)c2cc(NC(=O)c3ccccc3)c(=O)oc2C1	2	-22%	-1%	79µM*	2	6%
Cc1nc(-c2ccc(Cl)cc2)sc1CCNC(=O)C(=O)Nc1ccc2c(c1)OCCO2	.	22%[59 µM]	-2%	-12%	.	20%[57 µM]
Cc1ccnc(SC2CC(=O)N(c3ccc([N+](=O)[O-])cc3)C2=O)n1 (stereo unspecified)	.	35µM*	-24%	-5%	-7	52%
CN1CCN(c2nnc(-c3ccc(F)cc3)c3ccccc23)CC1	-1	40µM*	-28%	?	1	-19%
N#CCCn1c(=O)c(-c2cccc(C#N)c2)nc2cnc(Oc3cccc(Cl)c3)nc21	.	-15%[0.501 µM]	.	.	.	.
COc1ccc(NC(=O)Cn2ncc3c(C)n(Cc4cccc(Cl)c4)c(C)c3c2=O)cc1	.	2%[59 µM]	-2%	1%	.	56%
COc1ccc(N2CCN(C(=O)COC(=O)c3cccc(S(=O)(=O)Nc4cccc(C)c4)c3)CC2)cc1	?	10µM*	-36%	?	-28	-25%
Cc1ccccc1NC(=O)c1sc2nc3c(c(-c4ccco4)c2c1N)CCC3	17	40µM*	-6%	15%[11.4 µM]	9	82%
COc1ccc2c(c1)c1c(c(=O)n(Cc3ccccc3)c(=O)n1CC(=O)Nc1cc(C)cc(C)c1)n2C	.	-1%[59 µM]	-10%	-6%	.	14%
Cc1cccc(C(=O)NCCC(=O)Nc2nc(C)c(Cc3ccc4c(c3)OCO4)s2)c1	-4	3%[59 µM]	-28%	-5%	1	17%
COc1ccc(CN2CC[C@@H]3CN(C(C)=O)[C@H](c4ccccc4Br)C[C@@H]32)cc1	2	.	.	.	-5	.
Cc1ccc(OCCC(=O)NNC(=O)c2nn(C)c(=O)c3ccccc23)cc1	-3	-2%[12.7 µM]	3%	-7%	2	25%
O=c1c2ccccc2cnn1Cc1n[nH]c(=S)n1-c1ccccc1	4	7.9µM*	6%	25µM*	5	28%
COc1cc(SC#N)ccc1N=Cc1c(C)[nH]n(-c2cccc3ccccc23)c1=O	?	?	1%	-28%	?	4%
CN=c1scc(-c2ccc([N+](=O)[O-])cc2)n1/N=C/c1ccco1	-10	50µM*	?	-14%	-10	5%
CCS(=O)(=O)c1ccc(N=Nc2ccc(O)c3ncccc23)c(OC)c1	-93*	7.1µM*	5.6µM*	20µM*	-83*	50µM*
SMILES	CtBP-E1A inh	G9a block	BAZ2B block	JMJD2A Tudor	Six1-Eya2 blk	HP1b binding inh
CCOc1ccc(C(=O)NC(=S)Nc2ccc(NC(=O)CC)cc2)cc1[N+](=O)[O-]	0	24%[59 µM]	7%	-11%	-3	13%
Cc1ccc(-c2nc(CCN3C(=O)c4ccccc4C3=O)cs2)cc1	16	37%	30%	18%	12	97%
O=C1CN(c2nc(-c3ccccc3)c3cc(Cl)ccc3n2)c2ccccc2N1	4	50µM*	-3%	-4%	-9	18%
COc1ccc(/C=C/C(=O)NC(=S)NNC(=O)Cc2cccs2)cc1	-23	32µM*	6%	13%	-21	41%
CN(C(=O)c1ccc(OC2CCN(Cc3ccccn3)CC2)cc1)C1CCCCC1	3	19%	-24%	-14%	-1	56%
Cc1ccc(Nc2nnc(SC3CCOC3=O)s2)cc1 (stereo unspecified)	-13	10µM*	10%	-18%	-1	29%
CCOC(=O)C(=CNc1ccc(Cl)cn1)C(=O)OCC	-1	-6%	-3%	3%	4	21%
Cc1cc(C(=O)NCc2ccccc2Br)no1	5	-27%[12.7 µM]	8%	-8%	0	17%
CN(C)c1ccc(NS(=O)(=O)c2cccc(Cl)c2)cc1	-10	?	45µM*	32µM*	-17	?
Cc1cccc(CN2CCN(C(=O)c3cccc4ccccc34)CC2)c1	-2	23%[0.501 µM]	56µM*	2.2µM*	-20	?
CCOC(=O)C1CCCN(C(=O)CNC(=O)Cn2ccc3ccccc3c2=O)C1 (stereo unspecified)	2	14µM*	-6%	-10%[57.1 µM]	-2	54%
CCN(CC)CCN1C(=O)C(O)=C(C(=O)c2cccs2)C1c1ccc(C)o1 (stereo unspecified)	4	?	3%	?	3	23%
O=[N+]([O-])c1cc2c(cc1/C=N/NS(=O)(=O)c1ccc(Br)cc1)OCO2	.	11µM*	-37%	2%[11.4 µM]	-20	?
Cc1cc(/C=C2/C(=N)N3C(c4ccccc4)=CSC3=NC2=O)c(C)n1-c1ccccc1	5	50µM*	4%	-13%	2	35%
CCC(C(=O)Nc1nnc2n1CCS2)c1ccccc1 (stereo unspecified)	.	-47%[59 µM]	-37%	-24%	.	16%[57 µM]
Cc1ccc(C(=O)N(C)CC(=O)Nc2ccc(N3CCOCC3)cc2)s1	-3	?	8%	-14%	3	7%
COc1cccc(C2C(C(=O)c3ccc(C)o3)=C(O)C(=O)N2CCN2CCOCC2)c1OC (stereo unspecified)	-1	.	-9%	?	7	10%

From PubChem
